From PubChem BioAssay AID1159580 (chemical genetic matrix, 2015)
About 2,000 (36%) of roughly 5,500 compounds were called active. Roughly 18% stayed inconclusive and do not appear here. This is one part of the list. Unmarked numbers belong to inactive results. Cut-off read from the data, not from the text of the source: active = normalized growth mostly below about 0.91 (no sharp cut-off); inconclusive = no clear call, values can overlap the other calls; inactive = mostly above about 0.92.

Test: chemical genetic growth profiling, strain panel (AID 1159580);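 note: tested at 20 µM; growth read once vehicle control cultures reached saturation at 30 °C; 1 = growth at the plate median or of vehicle wells; lower values mean less growth of the strain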
Details: growth OD

In the case of `O=C(O)c1ccccc1-c1c2cc(Br)c(=O)cc-2oc2[c]([Hg])c(O)c(Br)cc12`, the normalized growth (S. cerevisiae deletion strains, locus YKL009W, strain mrt4, active compounds read low) is reported as 0.924, the normalized growth (S. cerevisiae deletion strains, locus YKL068W, active compounds read low) is reported as 0.565 (active) and the normalized growth (S. cerevisiae deletion strains, locus YKL085W, strain MDH1 (second series), active compounds read low) is reported as 0.0686 (active). For the same compound, the normalized growth (S. cerevisiae deletion strains, locus YKL085W, strain MDH1, active compounds read low) was 0.0686 (active), the normalized growth (S. cerevisiae deletion strains, locus YKL160W, strain elf1, active compounds read low) was 0.0872 (active) and the normalized growth (S. cerevisiae deletion strains, locus YKL190W, strain CNB1, active compounds read low) was 0.575 (active). The normalized growth (S. cerevisiae deletion strains, locus YKR001C, strain vps1, active compounds read low) was 0.101 (active), the normalized growth (S. cerevisiae deletion strains, locus YKR026C, strain gcn3, active compounds read low) was 1.05 and the normalized growth (S. cerevisiae deletion strains, locus YKR091W, strain srl3, active compounds read low) was 1.04. For the same compound, the normalized growth (S. cerevisiae deletion strains, locus YLL001W, strain dnm1, active compounds read low) was 1.03, the normalized growth (S. cerevisiae deletion strains, locus YLL026W, active compounds read low) was 1.04 and the normalized growth (S. cerevisiae deletion strains, locus YLL041C, strain sdh2, active compounds read low) was 1.02. It also gave a normalized growth (S. cerevisiae deletion strains, locus YLR027C, strain aat2, active compounds read low) of 1.04, a normalized growth (S. cerevisiae deletion strains, locus YLR039C, strain RIC1, active compounds read low) of 0.949 and a normalized growth (S. cerevisiae deletion strains, locus YLR058C, strain SHM2, active compounds read low) of 0.992. The normalized growth (S. cerevisiae deletion strains, locus YLR102C, strain apc9, active compounds read low) was 0.081 (active), the normalized growth (S. cerevisiae deletion strains, locus YLR113W, strain HOG1, active compounds read low) was 0.485 (active) and the normalized growth (S. cerevisiae deletion strains, locus YLR221C, strain rsa3, active compounds read low) was 1. It also gave a normalized growth (S. cerevisiae deletion strains, locus YLR258W, strain gsy2, active compounds read low) of 1.04, a normalized growth (S. cerevisiae deletion strains, locus YLR262C, strain YPT6 (second series), active compounds read low) of 1.09 and a normalized growth (S. cerevisiae deletion strains, locus YLR262C, strain YPT6, active compounds read low) of 0.68. The normalized growth (S. cerevisiae deletion strains, locus YLR268W, strain sec22, active compounds read low) was 0.106 (active), the normalized growth (S. cerevisiae deletion strains, locus YLR320W, strain mms22, active compounds read low) was 1.02 and the normalized growth (S. cerevisiae deletion strains, locus YLR330W, strain CHS5, active compounds read low) was 0.0829 (active). The normalized growth (S. cerevisiae deletion strains, locus YLR342W, strain FKS1 (second series), active compounds read low) was 0.132 (active), the normalized growth (S. cerevisiae deletion strains, locus YLR342W, strain FKS1, active compounds read low) was 1.02 and the normalized growth (S. cerevisiae deletion strains, locus YLR357W, strain rsc2, active compounds read low) was 1. For the same compound, the normalized growth (S. cerevisiae deletion strains, locus YLR370C, strain arc18, active compounds read low) was 1.04, the normalized growth (S. cerevisiae deletion strains, locus YLR371W, strain rom2, active compounds read low) was 0.0749 (active) and the normalized growth (S. cerevisiae deletion strains, locus YLR384C, strain iki3, active compounds read low) was 1.02. For the same compound, the normalized growth (S. cerevisiae deletion strains, locus YLR418C, strain cdc73, active compounds read low) was 0.166 (active), the normalized growth (S. cerevisiae deletion strains, locus YML016C, strain PPZ1, active compounds read low) was 0.0683 (active) and the normalized growth (S. cerevisiae deletion strains, locus YML032C, strain rad52, active compounds read low) was 0.99. For the same compound, the normalized growth (S. cerevisiae deletion strains, locus YML120C, strain ndi1, active compounds read low) was 1.03, the normalized growth (S. cerevisiae deletion strains, locus YML124C, strain tub3, active compounds read low) was 0.779 (active) and the normalized growth (S. cerevisiae deletion strains, locus YMR058W, strain fet3, active compounds read low) was 1.02. The normalized growth (S. cerevisiae deletion strains, locus YMR078C, strain ctf18, active compounds read low) was 0.484 (active), the normalized growth (S. cerevisiae deletion strains, locus YMR125W, strain sto1, active compounds read low) was 1.02 and the normalized growth (S. cerevisiae deletion strains, locus YMR129W, active compounds read low) was 1.04. The normalized growth (S. cerevisiae deletion strains, locus YMR205C, strain PFK2, active compounds read low) was 1.09, the normalized growth (S. cerevisiae deletion strains, locus YMR223W, strain ubp8, active compounds read low) was 0.0739 (active) and the normalized growth (S. cerevisiae deletion strains, locus YMR231W, strain pep5, active compounds read low) was 1.03. For the same compound, the normalized growth (S. cerevisiae deletion strains, locus YMR263W, strain SAP30, active compounds read low) was 0.943, the normalized growth (S. cerevisiae deletion strains, locus YMR307W, strain GAS1, active compounds read low) was 0.228 (active) and the normalized growth (S. cerevisiae deletion strains, locus YNL067W, strain RPL9B, active compounds read low) was 0.814 (active). The normalized growth (S. cerevisiae deletion strains, locus YNL071W, strain lat1, active compounds read low) was 1.01, the normalized growth (S. cerevisiae deletion strains, locus YNL128W, strain TEP1, active compounds read low) was 0.196 (active) and the normalized growth (S. cerevisiae deletion strains, locus YNL153C, strain GIM3, active compounds read low) was 0.89. The normalized growth (S. cerevisiae deletion strains, locus YNL183C, strain NPR1, active compounds read low) was 0.513 (active), the normalized growth (S. cerevisiae deletion strains, locus YNL209W, strain ssb2, active compounds read low) was 1.03 and the normalized growth (S. cerevisiae deletion strains, locus YNL233W, strain BNI4, active compounds read low) was 0.104 (active). The normalized growth (S. cerevisiae deletion strains, locus YNL248C, strain rpa49, active compounds read low) was 1.02, the normalized growth (S. cerevisiae deletion strains, locus YNL250W, strain rad50, active compounds read low) was 0.0998 (active) and the normalized growth (S. cerevisiae deletion strains, locus YNL271C, strain bni1, active compounds read low) was 0.0638 (active). For the same compound, the normalized growth (S. cerevisiae deletion strains, locus YNL298W, strain CLA4, active compounds read low) was 0.062 (active), the normalized growth (S. cerevisiae deletion strains, locus YNL307C, strain MCK1, active compounds read low) was 0.072 (active) and the normalized growth (S. cerevisiae deletion strains, locus YNL322C, strain KRE1 (second series), active compounds read low) was 1.05. The normalized growth (S. cerevisiae deletion strains, locus YNL322C, strain KRE1, active compounds read low) was 0.914 (active), the normalized growth (S. cerevisiae deletion strains, locus YNR049C, strain mso1, active compounds read low) was 1.02 and the normalized growth (S. cerevisiae deletion strains, locus YNR052C, strain pop2, active compounds read low) was 0.937. For the same compound, the normalized growth (S. cerevisiae deletion strains, locus YOL006C, strain TOP1, active compounds read low) was 0.153 (active), the normalized growth (S. cerevisiae deletion strains, locus YOL012C, strain htz1) was 0.228 and the normalized growth (S. cerevisiae deletion strains, locus YOL147C, strain pex11, active compounds read low) was 0.995. The normalized growth (S. cerevisiae deletion strains, locus YOR001W, strain rrp6, active compounds read low) was 1.04, the normalized growth (S. cerevisiae deletion strains, locus YOR061W, strain CKA2, active compounds read low) was 0.155 (active) and the normalized growth (S. cerevisiae deletion strains, locus YOR069W, strain VPS5, active compounds read low) was 0.494 (active). It also gave a normalized growth (S. cerevisiae deletion strains, locus YOR070C, strain gyp1, active compounds read low) of 1.02, a normalized growth (S. cerevisiae deletion strains, locus YOR080W, strain dia2, active compounds read low) of 1.02 and a normalized growth (S. cerevisiae deletion strains, locus YOR083W, strain WHI5, active compounds read low) of 1.03. For the same compound, the normalized growth (S. cerevisiae deletion strains, locus YOR106W, strain vam3, active compounds read low) was 0.952, the normalized growth (S. cerevisiae deletion strains, locus YOR136W, strain idh2, active compounds read low) was 0.0743 (active) and the normalized growth (S. cerevisiae deletion strains, locus YOR144C, strain elg1, active compounds read low) was 1.02. The normalized growth (S. cerevisiae deletion strains, locus YOR184W, strain ser1, active compounds read low) was 0.143 (active), the normalized growth (S. cerevisiae deletion strains, locus YOR231W, strain MKK1, active compounds read low) was 0.345 (active) and the normalized growth (S. cerevisiae deletion strains, locus YOR265W, strain rbl2, active compounds read low) was 1.04. The normalized growth (S. cerevisiae deletion strains, locus YOR270C, strain vph1, active compounds read low) was 1.31 [resistant] (active), the normalized growth (S. cerevisiae deletion strains, locus YOR290C, strain snf2, active compounds read low) was 1.07 and the normalized growth (S. cerevisiae deletion strains, locus YOR316C, strain cot1, active compounds read low) was 0.0634 (active). The normalized growth (S. cerevisiae deletion strains, locus YPL051W, strain arl3, active compounds read low) was 1, the normalized growth (S. cerevisiae deletion strains, locus YPL055C, strain LGE1, active compounds read low) was 0.226 (active) and the normalized growth (S. cerevisiae deletion strains, locus YPL078C, strain atp4, active compounds read low) was 1.04. The normalized growth (S. cerevisiae deletion strains, locus YPL106C, strain sse1, active compounds read low) was 0.909, the normalized growth (S. cerevisiae deletion strains, locus YPL240C, strain hsp82, active compounds read low) was 1.03 and the normalized growth (S. cerevisiae deletion strains, locus YPL241C, strain CIN2, active compounds read low) was 0.987. The normalized growth (S. cerevisiae deletion strains, locus YPL256C, strain CLN2, active compounds read low) was 0.487 (active), the normalized growth (S. cerevisiae deletion strains, locus YPR119W, strain clb2, active compounds read low) was 0.0719 (active) and the normalized growth (S. cerevisiae deletion strains, locus YPR141C, strain kar3, active compounds read low) was 0.254 (active). The normalized growth (S. cerevisiae deletion strains, locus YPR163C, strain tif3, active compounds read low) was 0.0765 (active), the normalized growth (S. cerevisiae deletion strains, locus YPR167C, strain met16, active compounds read low) was 0.0655 (active) and the normalized growth (S. cerevisiae deletion strains, strain wtn01, active compounds read low) was 0.062 (active). The normalized growth (S. cerevisiae strains, strain wild type, active compounds read low) was 0.196 (active).
